This is an account of results in PubChem BioAssay (NCI).

Test systems include NCI-H23 lung; NCI-H226 lung; NCI-H322M lung; HOP-62 NSCLC; NCI-H460 lung; HOP-92 NSCLC; NCI-H522 lung; A549/ATCC NSCLC; 786-0 renal; COLO 205 colon.
Holding throughout (test): NCI-60 one-dose screen, 48 h (100 = growth as untreated, 0 = no growth, -100 = all killed)
Settings in all cases: 10 µM

“And” between values parts separate entries of the source, which are not always exact repeats. Identical values can stand only once. The panel holds about 83,000 compounds, 20% with a hit somewhere; the sample as a whole holds those more often.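 Assay: single dose, 48 h. Readout: percent growth (0 = no net growth; negative = cell death). Active: <10.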 The source made the active and inactive calls.

For the compound `COc1cc2c(cc1OC)C13CCN4CC5=CCOC6CC(=O)N2C1C6C5CC43` (stereo not given), the growth in the experiment on NCI-H23 lung is 90% (inactive) and 100% (inactive); with NCI-H226 lung it was 95.9% (inactive) and 95.7% (inactive); with NCI-H322M lung, 118% (inactive) and 144% (inactive); in the experiment on HOP-62 NSCLC, 120% (inactive) and 102% (inactive); with NCI-H460 lung it was 120% (inactive) and 83.2% (inactive); with HOP-92 NSCLC it was 87.4% (inactive). Further, the growth in the experiment on NCI-H522 lung was 105% (inactive) and 99.1% (inactive); in the experiment with A549/ATCC NSCLC, 99.4% (inactive); with 786-0 renal it was 112% (inactive) and 99.6% (inactive); in the experiment with COLO 205 colon, 95.8% (inactive) and 89% (inactive).

`[O-][n+]1ccccc1S`: the growth is 73.5% (inactive) in the experiment on NCI-H23 lung; 95.8% (inactive) in the experiment on NCI-H226 lung; 64.1% (inactive) with NCI-H322M lung; 58% (inactive) in the experiment on HOP-62 NSCLC; 8.67% (active) in the experiment with NCI-H460 lung; 97.1% (inactive) with HOP-92 NSCLC. The growth in the experiment with NCI-H522 lung is -34.7% (active); with A549/ATCC NSCLC, 30.4% (inactive); in the experiment on 786-0 renal, 46.3% (inactive); with COLO 205 colon it was 16.1% (inactive).

As for `Cc1ccc(C(=O)C2C(c3ccccc3)N2C2CCCCC2)cc1` (stereo not given), the growth with NCI-H23 lung is 102% (inactive) and 88.4% (inactive); in the experiment on NCI-H226 lung, 100% (inactive) and 94.7% (inactive); in the experiment with NCI-H322M lung, 107% (inactive); in the experiment on HOP-62 NSCLC it was 112% (inactive) and 101% (inactive); in the experiment on NCI-H460 lung, 98.6% (inactive) and 92% (inactive); in the experiment on HOP-92 NSCLC, 78.1% (inactive). For the same compound, the growth with NCI-H522 lung was 90.5% (inactive) and 75.5% (inactive); in the experiment with A549/ATCC NSCLC, 99.9% (inactive) and 105% (inactive); in the experiment with 786-0 renal it was 101% (inactive) and 97.6% (inactive); with COLO 205 colon, 126% (inactive) and 110% (inactive).

Regarding `CCOP(=O)(OCC)/C(C#N)=C/c1ccc(Br)cc1`, the growth is 92.9% (inactive) in the experiment on NCI-H23 lung; 96.2% (inactive) in the experiment on NCI-H226 lung; 105% (inactive) in the experiment with NCI-H322M lung; 89.7% (inactive) in the experiment with HOP-62 NSCLC; 104% (inactive) with NCI-H460 lung; 69.6% (inactive) in the experiment on HOP-92 NSCLC. Besides, the growth in the experiment with NCI-H522 lung was 89.7% (inactive); with A549/ATCC NSCLC it was 102% (inactive); in the experiment on 786-0 renal, 104% (inactive); in the experiment on COLO 205 colon, 109% (inactive).

Take `N#CCc1ccccc1`: the growth was 102% (inactive) with NCI-H23 lung; 96.3% (inactive) in the experiment on NCI-H226 lung; 105% (inactive) in the experiment with NCI-H322M lung; 97.4% (inactive) in the experiment with HOP-62 NSCLC; 106% (inactive) in the experiment on NCI-H460 lung; 82.2% (inactive) in the experiment with HOP-92 NSCLC. Also, the growth is 99.4% (inactive) in the experiment with NCI-H522 lung, 101% (inactive) with A549/ATCC NSCLC, 101% (inactive) in the experiment on 786-0 renal and 107% (inactive) with COLO 205 colon.

On to `COc1ccc2c(ccc3oc([N+](=O)[O-])cc32)c1`, for which the growth is -9.56% (active) in the experiment on NCI-H23 lung; -4.88% (active) in the experiment on NCI-H226 lung; -10.7% (active) with NCI-H322M lung; -4.6% (active) in the experiment on HOP-62 NSCLC; -3.44% (active) in the experiment on NCI-H460 lung; 10.8% (inactive) with HOP-92 NSCLC. The growth with NCI-H522 lung is -52% (active); in the experiment with A549/ATCC NSCLC it was 0.82% (active); with 786-0 renal, -2.34% (active); in the experiment on COLO 205 colon, -76.3% (active).

Take `O=[N+]([O-])/C=C/c1ccc(Cl)cc1[N+](=O)[O-]`: the growth is 65.6% (inactive) in the experiment on NCI-H23 lung; 89.5% (inactive) in the experiment on NCI-H226 lung; 96.6% (inactive) in the experiment on NCI-H322M lung; 62.9% (inactive) with HOP-62 NSCLC; 58.4% (inactive) in the experiment on NCI-H460 lung; 92.3% (inactive) in the experiment on HOP-92 NSCLC. Further, the growth in the experiment on NCI-H522 lung is 42.9% (inactive); in the experiment with A549/ATCC NSCLC, 85.4% (inactive); in the experiment with 786-0 renal, 28.3% (inactive); in the experiment on COLO 205 colon it was -20.9% (active).

Regarding `O=C(CCl)Nc1ccc(Cl)cc1`, the growth was 28.4% (inactive) in the experiment with NCI-H23 lung; 50.7% (inactive) in the experiment with NCI-H226 lung; 78.3% (inactive) with NCI-H322M lung; 75.1% (inactive) with HOP-62 NSCLC; 99.8% (inactive) with NCI-H460 lung; 57.8% (inactive) in the experiment on HOP-92 NSCLC. In addition, the growth was -96.3% (active) in the experiment with NCI-H522 lung, 85.1% (inactive) in the experiment on A549/ATCC NSCLC, 44.7% (inactive) in the experiment on 786-0 renal and 52.3% (inactive) in the experiment with COLO 205 colon.

For the compound `O=[N+]([O-])c1ccc(N(CCO)CCO)c2c1no[n+]2[O-]`, the growth in the experiment on NCI-H23 lung was 10.1% (inactive); in the experiment on NCI-H226 lung it was 0.462% (active); with NCI-H322M lung, -16% (active); in the experiment on HOP-62 NSCLC, -34.1% (active); with NCI-H460 lung, -26.2% (active); in the experiment with HOP-92 NSCLC, -35.5% (active). The growth in the experiment with NCI-H522 lung was -62% (active); with A549/ATCC NSCLC, 4% (active); in the experiment on 786-0 renal, -31.5% (active); in the experiment on COLO 205 colon, -93.3% (active).

Regarding `O=c1[nH]c2ccccc2n1C1CCN(CCCC(c2ccc(F)cc2)c2ccc(F)cc2)CC1`, the growth in the experiment on NCI-H23 lung was 59.8% (inactive) and 38% (inactive); with NCI-H226 lung, 92.1% (inactive) and 61.6% (inactive); in the experiment with NCI-H322M lung, 64.2% (inactive) and 67.5% (inactive); in the experiment with HOP-62 NSCLC it was 84% (inactive) and -30.2% (active); with NCI-H460 lung it was -0.452% (active) and 2.65% (active); with HOP-92 NSCLC it was -42.3% (active) and 27.1% (inactive). In addition, the growth in the experiment on NCI-H522 lung was 62.3% (inactive) and 33.6% (inactive); in the experiment on A549/ATCC NSCLC, 39.5% (inactive) and 10.9% (inactive); in the experiment with 786-0 renal, -43.7% (active) and -57.1% (active); with COLO 205 colon it was -50.3% (active) and -70.3% (active).
